LASV entry inh: qHTS for Inhibitors of binding or entry into cells for Lassa Virus | Lassa virus pseudotyped entry inhibition, cell-based qHTS | Potency, µM (doses to about 49.2 µM), inactives show at the highest dose activity change, negative = inhibition, hits mostly inhibitors | 4.1% of 18,000 active
MARV entry inh: qHTS for Inhibitors of binding or entry into cells for Marburg Virus; Marburg virus pseudotype entry/binding inhibition, cell-based; Potency, µM (titrated, usually from 49.2 µM), for the others: at the top dose activity change, negative = inhibition, actives largely listed as inhibitors; 6.5% of 18,000 active; AID 720532, 2013
* hit, by the source's call; ! = not confirmed by another sample; [ ] = remark or other dose. Only some compounds are listed: those with a hit (about 7.1% of all), similar ones and a draw of the others. Calls come from the whole dose curve; tested in HEK293 cells. % is set by controls: 0 for no effect and ±100 for the full control effect; potency is the fitted concentration of half-maximal effect.

`COc1cc(Nc2ncc(-c3ccccc3)o2)cc(OC)c1` gave LASV entry inh 110.3% and MARV entry inh 58.0%.
`C#C[C@]1(O)CC[C@H]2[C@@H]3CCC4=CC(=O)CCC4=C3C=C[C@@]21CC` gave LASV entry inh inconclusive and MARV entry inh 7.0%.
`O=S(=O)(c1cccc2c(Cl)cccc12)N1CCCNCC1` gave LASV entry inh inconclusive and MARV entry inh 8.91µM*.
C=C1CCC(O)C/C1=C/C=C1\CCC[C@@]2(C)C(C(C)/C=C/C(C)C(C)C)CC[C@@H]12 (some centres undefined) was read as LASV entry inh -21.7% and MARV entry inh -29.4%.
[O][C@H]1[C@@H](O)[C@@H](CO)O[C@@H](O[C@@H]2[C@@H]3OC[C@H]2O[C@H](O[C@@H]2[C@@H](O)[C@H](C[C@@H]4[C@@H]5OC[C@H]4O[CH][C@@H]5O)O[C@H](CO)[C@@H]2OS(=O)(=O)O)[C@@H]3OS(=O)(=O)O)[C@@H]1O was read as LASV entry inh -6.5% and MARV entry inh 11.2µM*.
CC[C@H]1CN2CC[C@@H]1C[C@H]2[C@@H](O)c1ccnc2ccc(OC)cc12 was read as LASV entry inh 4.2%[17.8 µM] and MARV entry inh inconclusive.
CN(C)c1ccc(-c2nc(NC3CCNCC3)c3ccccc3n2)cc1 was read as LASV entry inh -27.8% and MARV entry inh 14.1µM*.
Screening CCN1C(=NCc2ccccc2)N[C@@H](CCc2ccccc2)[C@H](C(=O)OC)[C@H]1C returned LASV entry inh -6.8%[8.59 µM] and MARV entry inh -18.2%[8.59 µM].
`C(=C\c1ccccc1)/CN1CCN(C(c2ccccc2)c2ccccc2)CC1` gave LASV entry inh -25.4%[17.8 µM] and MARV entry inh -11.1%[17.8 µM].
For C=CCN1C(=O)[C@@]2(CC(C)=CC[C@@H](C)O2)c2ccccc21 the results were LASV entry inh -3.7%[8.59 µM] and MARV entry inh 39.7%[8.59 µM].
For CCc1cc2c(nc1CC)CCN(CCC(C)=NOC[C@@H](O)[C@H]1O[C@@H]3OC(C)(C)O[C@H]3[C@@H]1O)C2 the results were LASV entry inh 5.6%[8.59 µM] and MARV entry inh -6.4%[8.59 µM].
`O=C(CCCN1CCC(O)(c2ccc(Cl)cc2)CC1)c1ccc(F)cc1` gave LASV entry inh inconclusive and MARV entry inh 12.6µM*.
Screening CCCCCCCC/C=C\CCCCCCCC(=O)N[C@H](CO)Cc1ccc(O)cc1 returned LASV entry inh 14.1µM* and MARV entry inh inconclusive.
O=c1c2ccccc2oc2cc(O)c(C3COCC(CO)C(O)C(O)C3O)c(O)c12 (centres undefined) was read as LASV entry inh -7.1% and MARV entry inh 14.1µM*.
For CC(C)(C)c1ccc([C@@H](O)CCCN2CCC(C(O)(c3ccccc3)c3ccccc3)CC2)cc1 the results were LASV entry inh 6.31µM* and MARV entry inh inconclusive.
Screening O=C(CCCN1CCC(n2c(=S)[nH]c3ccccc32)CC1)c1ccc(F)cc1 returned LASV entry inh -20.0% and MARV entry inh inconclusive.
`CN1CCN(C2=Nc3ccccc3Sc3ccc(Cl)cc32)CC1` gave LASV entry inh inconclusive and MARV entry inh 25.1µM*.
C[C@@H]1C=CCCO[C@]12C(=O)Nc1ccc(O)cc12 was read as LASV entry inh -18.8%[8.59 µM] and MARV entry inh 9.5%[8.59 µM].
O=C1C2=C(C(=O)c3ccccc31)[C@H]1O[C@](c3ccsc3)(Cc3c1ccc1ccccc31)O2 was read as LASV entry inh 3.4%[8.59 µM] and MARV entry inh 14.9%[8.59 µM].
Screening CCCC(=O)O[C@]1(C(=O)CO)CC[C@H]2[C@@H]3CCC4=CC(=O)CC[C@]4(C)[C@H]3[C@@H](O)C[C@@]21C returned LASV entry inh -2.2% and MARV entry inh -4.9%.
Cc1c(O)cccc1C(=O)N[C@@H](CSc1ccccc1)[C@H](O)CN1C[C@H]2CCCC[C@H]2C[C@H]1C(=O)NC(C)(C)C was read as LASV entry inh 28.2µM* and MARV entry inh 11.2µM*.
For COC(=O)C1=C(C(=O)OC)[C@@H]2N(Cc3ccccc3)c3ccccc3[C@@]23C[C@@H](C(=O)OC)N(C(=O)Nc2ccc(C(F)(F)F)cc2)C3=N1 the results were LASV entry inh -20.0%[8.59 µM] and MARV entry inh 38.0%[8.59 µM].
Screening COc1ccc2c(c1)c(CC(=O)OCC(=O)O)c(C)n2C(=O)c1ccc(Cl)cc1 returned LASV entry inh -3.3% and MARV entry inh 21.9%.
`C[C@@H]1OC(OC2CC[C@@]3(C)C(CC[C@@]4(C)C3CC=C3C5CC(C)(C)CC[C@]5(C(=O)OC5OCC(O)[C@@H](O)[C@@H]5OC5O[C@@H](C)[C@H](O[C@H]6OC(CO)C(O)C(O)C6O)C(O)C5O)C(O)C[C@@]34C)C2(C)C)C(O)C(O)[C@H]1OC1OCC(O)C(O)[C@H]1O` (some centres undefined) gave LASV entry inh 11.2µM* and MARV entry inh inconclusive.
Screening C[C@@H](C1[C@@H](O)CC2C3C=CC4C[C@@H](O)CC[C@]4(C)[C@H]3CC[C@@]21C)[C@@H]1CCCCN1 (some centres undefined) returned LASV entry inh 5.5% and MARV entry inh 11.2µM*.
`CC1=C[C@@H](C)O[C@@]2(C1)C(=O)Nc1cccc(Br)c12` gave LASV entry inh -37.4%[8.59 µM] and MARV entry inh 0.6%[8.59 µM].
For Cn1cc(C(=O)OCC2CCN(CCNS(C)(=O)=O)CC2)c2ccccc21 the results were LASV entry inh 1.8% and MARV entry inh inconclusive.
CN(C)C1CCc2[nH]c3ccc(NC(=O)c4ccc(F)cc4)cc3c2C1 (centres undefined) was read as LASV entry inh -20.3% and MARV entry inh 11.2µM*.
For COc1cc(COc2cc(N)c(Cl)cc2C(=O)CCC2CCN(CCNS(C)(=O)=O)CC2)cc(OC)c1 the results were LASV entry inh inconclusive and MARV entry inh 7.94µM*.
Screening COC[C@@H](O)[C@H]1OCc2ccccc2[C@@H]1C=Cc1ccccc1 returned LASV entry inh -0.1%[8.59 µM] and MARV entry inh -36.8%[8.59 µM].
O=C(Cc1ccc(Cl)c(Cl)c1)N1CCCC[C@H]1CN1CCCC1 was read as LASV entry inh -24.6% and MARV entry inh inconclusive.
`CCOC(=O)C1=C[C@@]2(CC)CCCN3CCc4c(n1c1ccccc41)C32` (some centres undefined) gave LASV entry inh -6.8% and MARV entry inh 10µM*.
`CC(C)NC(=O)[C@@H]1C[C@@H](Sc2nc3ccccc3[nH]2)CN1C1Cc2ccccc2C1` gave LASV entry inh inconclusive and MARV entry inh -10.3%.
Screening Cc1ccc(S(=O)(=O)N[C@@H](Cc2ccccc2)C(=O)CCl)cc1 returned LASV entry inh 35.5µM* and MARV entry inh inconclusive.
Screening CC#C[C@H](C)[C@@H](OCOC)[C@H](C[C@H](C)Cc1cc(Br)cc(OCc2ccccc2)c1OC)OC returned LASV entry inh -3.1%[8.59 µM] and MARV entry inh -10.3%[8.59 µM].
COc1ccc(-c2cc(-c3cn[nH]c3-c3ccccn3)ccn2)cc1 was read as LASV entry inh 92.8% and MARV entry inh 38.9%.
CCOC(=O)c1ccc(OC(=O)CCCCCN=C(N)N)cc1 was read as LASV entry inh -1.7%[17.8 µM] and MARV entry inh 38.3%[17.8 µM].
Screening C=CCOCCC=C1c2ccccc2[C@@H](OC)[C@@H]1C returned LASV entry inh -2.0%[8.59 µM] and MARV entry inh -8.2%[8.59 µM].
For COC(=O)[C@@H]1CC[C@H](C)[C@@H](c2ccc(C)cc2)N1C(=O)c1ccc(C=NO[C@H](C)CN2CCCc3nc(C)c(C)cc32)cc1 the results were LASV entry inh 7.2%[8.59 µM] and MARV entry inh inconclusive.
O=C1[C@@H]2[C@H]3[C@H](O)[C@H](O)CC(=NOC[C@@H](O)COCc4ccco4)[C@@H]3CC[C@H]2C(=O)N1Cc1ccccc1 was read as LASV entry inh -1.7%[8.59 µM] and MARV entry inh -3.6%[8.59 µM].
`COc1ccc2c(c1)C[C@@H](C)O[C@]21C(=O)Nc2ccccc21` gave LASV entry inh 35.5%[8.59 µM] and MARV entry inh 70.8%[8.59 µM].

Assay outcomes (PubChem)
